Results filed as inconclusive are left out. Activity calls are given as the source filed them. Unless noted, the call rests on the fitted dose curve; in most records, active means well fitted curve in the direction sought with a large enough effect; inconclusive means small, poorly fitted or top-dose-only effect, or another doubt; inactive means no such curve, though single readings can be large; an effect the other way counts as inactive or inconclusive.
Key:
[1] = qHTS Assay for Identification of Small Molecule Agonists for Hypoxia Response Element Signaling Pathway (AID 914; active means well fitted activation curve with a large enough effect in the signal ratio, with a control signal flat, not every such curve was filed as active; the % refers to the signal ratio; further: % of control where 0% means no effect); settings: ME-180 (cervical carcinoma) HRE-bla reporter, beta-lactamase ratio, CoCl2, 17 h; activation: hits give high values
Method in brief: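 A beta-lactamase reporter under hypoxia response element control in ME-180 cells served as the system. Compound titrations plus EC50 CoCl2 ran 17 h at 37 degrees Celsius; AC50 values were fitted from %Activity.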

[2] = S16 Schwann cell PMP22 intronic element firefly luciferase assay (AID 624032);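 further: plate controls were DMSO for no effect and PTC124 positive control mean for full effect; nearly all actives have a fitted effect of over 30% in size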
Method in brief: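 Rat S16 Schwann cells stably carrying a PMP22 intronic element-driven Fluc reporter were seeded overnight, then exposed to compounds for 24 h at 37 °C. Luminescence was normalized to PTC124 (positive control) and DMSO (0% activity).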

7G8 = assay: qHTS profiling for inhibitors of Plasmodium falciparum proliferation (AID 504749); further: nearly all actives have a fitted effect of over 60% in size; further: potency means the concentration at half of the fitted maximal effect; settings: P. falciparum in erythrocytes, SYBR Green DNA, 72 h; series mostly up to 12.8 µM
Method in brief: (§1)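 Fluorescence of SYBR Green-bound parasite DNA, read at 485/535 nm, served as the growth measure. Infected erythrocytes were cultured with compound 72 h; artemisinin (0.29 uM) and DMSO wells defined the normalization range.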

AA1029 = assay: as above; settings: P. falciparum in erythrocytes, SYBR Green DNA, 72 h; series mostly up to 12.8 µM
Method in brief: as §1

CP194 = assay: as above; settings: P. falciparum in erythrocytes, SYBR Green DNA, 72 h; series mostly up to 12.8 µM
Method in brief: as §1

CP203 = assay: as above; settings: P. falciparum in erythrocytes, SYBR Green DNA, 72 h; series mostly up to 12.8 µM
Method in brief: as §1

CP215 = assay: as above; settings: P. falciparum in erythrocytes, SYBR Green DNA, 72 h; series mostly up to 12.8 µM
Method in brief: as §1

CP265 = assay: as above; settings: P. falciparum in erythrocytes, SYBR Green DNA, 72 h; series mostly up to 12.8 µM
Method in brief: as §1

CP291 = assay: as above; settings: P. falciparum in erythrocytes, SYBR Green DNA, 72 h; series mostly up to 12.8 µM
Method in brief: as §1

CP335 = assay: as above; settings: P. falciparum in erythrocytes, SYBR Green DNA, 72 h; series mostly up to 12.8 µM
Method in brief: as §1

DIV30 = assay: as above; settings: P. falciparum in erythrocytes, SYBR Green DNA, 72 h; series mostly up to 12.8 µM
Method in brief: as §1

P93_24 = assay: as above; settings: P. falciparum in erythrocytes, SYBR Green DNA, 72 h; series mostly up to 12.8 µM
Method in brief: as §1

P94_40 = assay: as above; settings: P. falciparum in erythrocytes, SYBR Green DNA, 72 h; series mostly up to 12.8 µM
Method in brief: as §1

PC26 = assay: as above; settings: P. falciparum in erythrocytes, SYBR Green DNA, 72 h; series mostly up to 12.8 µM
Method in brief: as §1

[3] = biological target: Cytochrome P450 3A4 (Homo sapiens) (UniProt P08684); assay: qHTS Assay for Activators of Cytochrome P450 3A4 (AID 885); further: nearly all actives have a fitted effect of over 65% in size
Method in brief: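 Luminescent readout of luciferin formed from 25 uM Luciferin-PPXE (KM level) by 20 nM CYP3A4 in 200 mM KPO4, with 60 min NADPH-driven reaction at room temperature after 10 min compound exposure. Ketoconazole (57 uM) defined 100% inhibition.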

[4] = biological target: Cytochrome P450 2D6 (Homo sapiens) (UniProt P10635); assay: qHTS Assay for Inhibitors and Substrates of Cytochrome P450 2D6 (AID 891); further: potency means the concentration at half of the fitted maximal effect; nearly all actives have a fitted effect of over 60% in size
Method in brief: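 Luminescent read-out of luciferin formed by 5 nM human CYP2D6 demethylating 30 uM Luciferin-ME EGE (Km level) over 60 min at room temperature after NADPH regeneration addition. Data normalized to full inhibition by 1.43 uM quinidine.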

CP211 = assay: qHTS profiling for inhibitors of Plasmodium falciparum proliferation (AID 504749); further: nearly all actives have a fitted effect of over 60% in size; further: potency means the concentration at half of the fitted maximal effect; settings: P. falciparum in erythrocytes, SYBR Green DNA, 72 h; series mostly up to 12.8 µM
Method in brief: as §1

[5] = biological target: ATP-dependent 6-phosphofructokinase (Trypanosoma brucei brucei) (UniProt O15648); assay: qHTS Assay to Find Inhibitors of T. brucei phosphofructokinase: hit validation (AID 492961);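 further: luminescence reports ADP formed as PFK phosphorylates fructose-6-phosphate with ATP; on the % scale 0 is the no-effect control and ±100 the full control effect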
Method in brief: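 PFK 1.25 nM, F6P 0.5 mM, ATP 0.1 mM, MgCl2 5 mM, 0.1 M TEA pH 8.0, Tween20 0.01%, BSA 0.1%; 45 min RT. ADP-Glo two-step detection, luminescence. qHTS titration; curve fitting with curve-class categorization.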

ATP-dependent 6-phosphofructokinase (Trypanosoma brucei brucei), sequence (O15648 whole entry, looked up): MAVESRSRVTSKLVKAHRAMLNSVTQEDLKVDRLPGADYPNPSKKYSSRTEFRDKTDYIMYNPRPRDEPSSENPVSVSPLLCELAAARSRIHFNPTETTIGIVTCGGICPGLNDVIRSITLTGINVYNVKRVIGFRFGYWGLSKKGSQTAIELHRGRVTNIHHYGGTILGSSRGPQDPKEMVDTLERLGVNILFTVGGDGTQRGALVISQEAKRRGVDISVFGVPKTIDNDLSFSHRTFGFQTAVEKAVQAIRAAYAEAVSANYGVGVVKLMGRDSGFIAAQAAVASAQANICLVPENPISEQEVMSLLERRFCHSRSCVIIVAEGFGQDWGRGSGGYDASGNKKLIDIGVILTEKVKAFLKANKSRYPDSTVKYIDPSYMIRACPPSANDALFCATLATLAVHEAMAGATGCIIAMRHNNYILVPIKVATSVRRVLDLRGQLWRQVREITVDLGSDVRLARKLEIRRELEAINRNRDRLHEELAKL
Cytochrome P450 2D6 (Homo sapiens), sequence (P10635 whole entry, looked up): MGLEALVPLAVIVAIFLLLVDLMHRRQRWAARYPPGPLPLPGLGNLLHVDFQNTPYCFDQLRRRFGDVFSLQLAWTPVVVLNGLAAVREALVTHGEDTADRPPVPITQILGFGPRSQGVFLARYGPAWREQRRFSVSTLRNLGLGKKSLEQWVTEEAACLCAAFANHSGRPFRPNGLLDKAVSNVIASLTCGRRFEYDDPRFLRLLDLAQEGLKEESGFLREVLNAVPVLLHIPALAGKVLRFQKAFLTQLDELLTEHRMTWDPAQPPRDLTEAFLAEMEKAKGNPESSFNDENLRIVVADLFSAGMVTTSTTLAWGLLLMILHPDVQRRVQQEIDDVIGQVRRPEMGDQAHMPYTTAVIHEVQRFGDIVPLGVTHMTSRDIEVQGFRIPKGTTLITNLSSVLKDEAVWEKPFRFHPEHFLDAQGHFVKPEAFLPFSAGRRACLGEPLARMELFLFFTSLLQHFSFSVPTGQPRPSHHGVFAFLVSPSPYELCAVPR
Cytochrome P450 3A4 (Homo sapiens), sequence (P08684 whole entry, looked up): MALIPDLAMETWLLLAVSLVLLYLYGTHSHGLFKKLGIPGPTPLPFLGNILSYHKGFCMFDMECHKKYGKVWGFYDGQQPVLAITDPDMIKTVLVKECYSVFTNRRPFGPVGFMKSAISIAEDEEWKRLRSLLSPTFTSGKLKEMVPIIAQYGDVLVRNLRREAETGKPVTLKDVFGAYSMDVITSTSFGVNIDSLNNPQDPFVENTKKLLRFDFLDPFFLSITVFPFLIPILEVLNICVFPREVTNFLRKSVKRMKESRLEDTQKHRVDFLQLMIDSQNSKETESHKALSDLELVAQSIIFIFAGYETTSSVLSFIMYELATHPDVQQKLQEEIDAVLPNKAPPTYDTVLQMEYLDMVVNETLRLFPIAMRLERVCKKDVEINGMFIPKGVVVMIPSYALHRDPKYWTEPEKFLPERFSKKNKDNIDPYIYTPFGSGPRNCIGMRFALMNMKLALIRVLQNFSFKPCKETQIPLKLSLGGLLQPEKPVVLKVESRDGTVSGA

CC(=O)S[C@H]1CC2=CC(=O)CC[C@@]2(C)[C@H]2CC[C@@]3(C)[C@H](CC[C@]34CCC(=O)O4)[C@@H]12
inactive: activation [1] -20.6%

CC1=C(C(=O)O)N2C(=O)[C@@H](NC(=O)[C@@H](N)c3ccc(O)cc3)[C@@H]2SC1
inactive: Potency [2] | Potency (7G8) | Potency (AA1029) | Potency (CP194) | Potency (CP203) | Potency (CP215) | Potency (CP265) | Potency (CP291) | Potency (CP335) | Potency (DIV30) | Potency (P93_24) | Potency (P94_40) | Potency (PC26)

O[C@@](CCN1CCCC1)(c1ccccc1)C1CCCCC1
active: Potency (7G8) 4.47 µM
inactive: Potency (CP291) | Potency (CP335)

COc1cc(C2Oc3cc(C4Oc5cc(O)cc(O)c5C(=O)C4O)ccc3OC2CO)ccc1O (stereo not drawn)
inactive: Potency [3]

C[N+](C)(CCCOc1ccccc1)c1ccccc1
active: Potency [4] 0.0158 µM

NC[C@@H]1O[C@H](O[C@H]2[C@H](O)[C@H](O[C@@H]3O[C@H](CO)[C@@H](O)[C@H](N)[C@@H]3O)[C@@H](N)C[C@H]2N)[C@@H](O)[C@H](O)[C@@H]1O
inactive: Potency [2] | Potency (7G8) | Potency (AA1029) | Potency (CP194) | Potency (CP203) | Potency (CP211) | Potency (CP215) | Potency (CP265) | Potency (CP291) | Potency (CP335) | Potency (DIV30) | Potency (P93_24) | Potency (P94_40) | Potency (PC26)

CN[C@H]1[C@@H](O)[C@@H](NC)[C@@H]2O[C@@]3(O)C(=O)C[C@@H](C)O[C@H]3O[C@H]2[C@H]1O
inactive: Potency [2] | Potency (7G8) | Potency (AA1029) | Potency (CP194) | Potency (CP211) | Potency (CP215) | Potency (CP265) | Potency (CP291) | Potency (CP335) | Potency (DIV30) | Potency (P93_24) | Potency (P94_40) | Potency (PC26)

CC(=O)OCC(=O)[C@@]12OC(C)(C)O[C@@H]1C[C@H]1[C@H]3C[C@H](F)C4=CC(=O)C=C[C@@]4(C)[C@]3(F)[C@H](O)C[C@@]12C
inactive: outcome [5] | Potency [2] | Potency (AA1029) | Potency (CP194) | Potency (CP203) | Potency (CP211) | Potency (CP215) | Potency (CP265) | Potency (CP291) | Potency (CP335) | Potency (DIV30) | Potency (P93_24) | Potency (P94_40) | Potency (PC26)

C[C@@]12CCC(=O)C[C@@H]1CC(=O)[C@H]1[C@H]3CCC[C@]3(C)C(=O)C[C@@H]12 (tested in a mixture with another compound)
inactive: activation [1] -12.7%

NC[C@@H]1O[C@H](O[C@@H]2[C@H](O[C@@H]3O[C@H](CO)[C@@H](O)[C@@H]3O)[C@@H](O)[C@@H](N)C[C@H]2N)[C@@H](N)[C@H](O)[C@@H]1O
inactive: Potency [2] | Potency (AA1029) | Potency (CP194) | Potency (CP203) | Potency (CP211) | Potency (CP265) | Potency (CP291) | Potency (CP335) | Potency (DIV30) | Potency (P93_24) | Potency (P94_40) | Potency (PC26)

— PubChem BioAssay (NCATS)
